Among the data in PubChem BioAssay (NCI) are growth values, retold here.

Test systems include T-47D breast; BT-549 breast; MDA-MB-435 melanoma; SW-620 colon; MCF7 breast; HCT-116 colon; HCC-2998 colon; KM12 colon.
Common to all, as to experiment: NCI-60 one-dose screen, 48 h (100 = growth as untreated, 0 = no growth, -100 = all killed)
What all share (conditions): 10 µM unless noted

This is part of a sample that, as a whole, favours compounds with a hit. Of some 83,000 tested, about 20% had one in any assay.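 The endpoint reported here, percent growth, reads 100 for growth as untreated, 0 for no net growth and -100 for all cells dead.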 A number with no mark means an inactive call. Active and inactive are the calls of the source. How the source made its calls: active means growth percent below 10; inactive means the rest.

On to `NC(=O)c1cccc([C@@H]2O[C@H](CO)[C@@H](O)[C@H]2O)c1`, for which the growth is 85.7% in the experiment with T-47D breast; 90.9% in the experiment with BT-549 breast; 106% with MDA-MB-435 melanoma; 24% with SW-620 colon; 61.8% in the experiment on MCF7 breast; 72.7% in the experiment on HCT-116 colon. In addition, the growth was 93.9% with HCC-2998 colon and 34.7% with KM12 colon.
On to `CCCCNC(=O)Oc1ccc(/C(=C(/C)Cc2ccc(OC)cc2)c2ccc(OCCN3CCCCC3)cc2)cc1`, for which the growth was 37.9% in the experiment on T-47D breast; 81.9% in the experiment with BT-549 breast; 67.8% with MDA-MB-435 melanoma; 77.4% in the experiment on SW-620 colon; 26.9% in the experiment with MCF7 breast; 41.8% in the experiment with HCT-116 colon. Further, the results for the growth in the experiment on HCC-2998 colon and with KM12 colon were 75.5% and 73.6%, respectively.
`CCOC(=O)C(Cc1ccc(OC)cc1)C(=O)OCC`: the growth in the experiment on T-47D breast was 20.7%; in the experiment with BT-549 breast it was -9.62% (active); in the experiment with MDA-MB-435 melanoma, 14.7%; in the experiment on SW-620 colon, 35.1%; in the experiment with MCF7 breast it was 17.1%; with HCT-116 colon, 17.8%. The figures for the growth with HCC-2998 colon and with KM12 colon were 55.5% and 7.78% (active), respectively.
For `O=C1C(Nc2ccccn2)=C(I)C(=O)c2ncccc21`, the growth was -42.5% (active) with T-47D breast; -68.5% (active) with BT-549 breast; -82.2% (active) with MDA-MB-435 melanoma; -64.6% (active) in the experiment on SW-620 colon; -58.7% (active) in the experiment on MCF7 breast; -62.2% (active) with HCT-116 colon. The growth with HCC-2998 colon was 53.1%; in the experiment on KM12 colon it was -26.1% (active).
As to `Cc1ccc(C(=O)c2ccc(CC(=O)N=Nc3c(O)[nH]c4ccc(Br)cc34)n2C)cc1`, the growth was 74.5% in the experiment with T-47D breast; 100% in the experiment with BT-549 breast; 98.7% in the experiment on MDA-MB-435 melanoma; 91.2% in the experiment with SW-620 colon; 86.9% in the experiment on MCF7 breast; 86% in the experiment on HCT-116 colon. Besides, the figures for the growth in the experiment on HCC-2998 colon and in the experiment on KM12 colon were 124% and 97.9%, respectively.
As to `CCN(CC)CCCN1C(=O)c2c(c(C)c3c(oc4ccc(O)cc43)c2C)C1=O`, the growth was 87.2% in the experiment on T-47D breast; 96.6% with BT-549 breast; 93.4% in the experiment on MDA-MB-435 melanoma; -37% (active) in the experiment with SW-620 colon; 65.8% in the experiment on MCF7 breast; -77.9% (active) in the experiment on HCT-116 colon. For the same compound, the growth is 67% with HCC-2998 colon and 70.7% with KM12 colon.
For `COc1ccc2c(c1)c(/C(O)=C1\COC(=O)C1=O)cn2Cc1ccc(F)cc1`, the growth in the experiment on T-47D breast was 114%; in the experiment with BT-549 breast it was 110%; in the experiment on MDA-MB-435 melanoma, 109%; in the experiment on SW-620 colon, 101%; with MCF7 breast, 107%; in the experiment on HCT-116 colon, 104%. The growth in the experiment with HCC-2998 colon is 108%; in the experiment with KM12 colon it was 109%.
As for `C/C=C(\C)C(=O)N[C@H]1C(O)C[C@]2(C)C3CC[C@@]4(C)C(CC[C@@H]4C(C)N(C)C)C3CCC2C1O` (some centres not stated), the growth is 37.6% in the experiment with T-47D breast; 88.9% in the experiment with BT-549 breast; -22.2% (active) in the experiment on MDA-MB-435 melanoma; 12.9% in the experiment with SW-620 colon; 28.6% in the experiment with MCF7 breast; 3.85% (active) in the experiment on HCT-116 colon. For the same compound, the growth is 59.7% in the experiment on HCC-2998 colon and 28.7% in the experiment on KM12 colon.
On to `COc1cc(Cl)c(C)cc1NC(=O)c1cc2ccccc2cc1O`, for which the growth was 11.5% in the experiment on T-47D breast; 22.9% in the experiment with BT-549 breast; 3.68% (active) in the experiment with MDA-MB-435 melanoma; 21.2% in the experiment on SW-620 colon; 17.2% with MCF7 breast; 4.6% (active) in the experiment on HCT-116 colon. Further, the results for the growth in the experiment with HCC-2998 colon and with KM12 colon were 17% and 9.32% (active), respectively.
For the compound `COc1cc(-c2nc3cc(Cl)c(Cl)cc3[nH]2)ccc1OCC(=O)N=Nc1c(O)[nH]c2ccc(Cl)cc12`, the growth in the experiment on T-47D breast is -4.31% (active); in the experiment with BT-549 breast it was 12%; in the experiment on MDA-MB-435 melanoma, -57.7% (active); in the experiment with SW-620 colon, -14.2% (active); in the experiment on MCF7 breast, 1.63% (active); in the experiment on HCT-116 colon, -16.2% (active). Moreover, the growth with HCC-2998 colon was -39.2% (active); with KM12 colon, 9.24% (active).
For `Cn1c(=O)c2[nH]c(SCC(=O)Nc3ccc(C(=O)/C=C/c4ccccc4Cl)cc3)nc2n(C)c1=O`, the growth in the experiment on T-47D breast was 92.4%; with BT-549 breast, 83.3%; in the experiment on MDA-MB-435 melanoma it was 92%; with SW-620 colon, 95.8%; with MCF7 breast, 69.4%; in the experiment with HCT-116 colon, 58.5%. Further, the figures for the growth in the experiment with HCC-2998 colon and with KM12 colon were 106% and 97.9%, respectively.
As to `O=c1ccc(=O)n(-c2nc(-c3ccc([N+](=O)[O-])cc3)cs2)[nH]1`, the growth in the experiment with T-47D breast was 98.5%; in the experiment on BT-549 breast, 98.5%; with MDA-MB-435 melanoma it was 99.1%; in the experiment with SW-620 colon it was 101%; in the experiment on MCF7 breast it was 90.1%; with HCT-116 colon, 95.2%. Besides, the growth with HCC-2998 colon is 106%; with KM12 colon it was 99.6%.
For `COc1ccc(CCN2C(=O)/C(=C/c3ccc(C4Oc5ccccc5C5CC(c6ccccc6)=NN54)cc3)SC2=S)cc1` (configuration not stated), the growth was 103% with T-47D breast; 101% with BT-549 breast; 104% in the experiment with MDA-MB-435 melanoma; 100% with SW-620 colon; 97.3% in the experiment on MCF7 breast; 104% with HCT-116 colon. For the same compound, the growth is 104% in the experiment with HCC-2998 colon and 106% in the experiment with KM12 colon.
Take `COc1ccc(/C=C/C(c2cc(OC)c(OC)c(OC)c2)n2cncn2)cc1` (configuration not stated): the growth is 30.8% in the experiment with T-47D breast; 45.5% in the experiment with BT-549 breast; -9.62% (active) in the experiment with MDA-MB-435 melanoma; 26.6% in the experiment on SW-620 colon; 22.5% in the experiment with MCF7 breast; 22% in the experiment on HCT-116 colon. Besides, the results for the growth in the experiment with HCC-2998 colon and in the experiment with KM12 colon were 84.2% and 30.7%, respectively.
